Only some compounds are listed: those with a hit (about 7.9% of all), similar ones and a draw of the others.
KB-3-1 cytotox: qHTS assay for MDR1-selective chemotherapeutics: Primary screen using the parental adenocarcinoma cell KB-3-1 | KB-3-1 viability, CellTiter-Glo ATP luminescence, 72 h | Potency, µM (titrated, usually from 46.1 µM), usual class: cytotoxic | 400,000 tested, 1.4% active | AID 1347075, 2019; also: % is scaled to controls: 0 for no effect and ±100 for the full control effect; nearly all actives have a fitted effect of over 60% in size
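Cells are dispensed, compounds pinned in, plates held at 37 °C for 72 h, then CellTiter-Glo is added and luminescence read after 10 minutes. Cell line: parental KB-3-1 in phenol-red-free DMEM, 10% FBS.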
MCF10A rerep: A quantitative high throughput screen for small molecules that induce DNA re-replication in MCF 10a normal breast cells; MCF 10A DNA re-replication, Hoechst nuclear intensity, 48 h; 350,000 tested, 2.9% active; Potency, µM (series often up to 46.1 µM), for inactives: top-dose activity, positive = re-replication, most hits filed as activators; also: % of control where 0% means no effect; nearly all actives have a fitted effect of over 50% in size
HT1080NT lethal: qHTS for induction of synthetic lethality in tumor cells producing 2HG: qHTS for the HT-1080-NT fibrosarcoma cell line. HT-1080-NT fibrosarcoma viability, CellTiter-Glo ATP luminescence, 48 h. Potency, µM (series often up to 46.1 µM), for the others: at the top dose activity, negative = less viability, most hits filed as cytotoxic. 360,000 tested, 1.6% active;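 also: NT is the 2HG producing partner of a matched IDH1 knockdown line; 0% = DMSO-treated cells and -100% = media-only wells without cells; nearly all actives have a fitted effect of over 55% in size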
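HT-1080-NT fibrosarcoma cells (2HG-overproducing), 750 cells/well in RPMI with 5% FBS, dosed after 2 h and incubated 48 h at 37C. CellTiter-Glo luminescence normalized to DMSO and no-cell wells; concentration-response curves fitted and classed.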
KB-V1 MDR tox: qHTS assay for MDR1-selective chemotherapeutics: Primary screen using the drug-selected MDR subline cells KB-V1; KB-V1 MDR cells viability, CellTiter-Glo, 72 h; Potency, µM (titrated, usually from 46.1 µM), actives largely listed as cytotoxic; 400,000 tested, 3.4% active; AID 1347076, 2019; also: % is scaled to controls: 0 for no effect and ±100 for the full control effect; nearly all actives have a fitted effect of over 60% in size
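Luminescent ATP read-out (CellTiter-Glo, 10 min) measures survival of drug-selected KB-V1 MDR cells after 72 h, 37 degrees C compound exposure. Medium: phenol-red-free DMEM, 10% FBS. Values from fitted concentration-response curves.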
HT1080 IDH1KD tx: qHTS for induction of synthetic lethality in tumor cells producing 2HG: qHTS for the HT-1080-IDH1KD cell line. AID 686971, 2013. 360,000 tested, 2% active. Potency, µM (top dose mostly 46.1 µM), inactives show top-dose activity, negative = toxicity, actives largely listed as cytotoxic. HT-1080 IDH1 knockdown viability, ATP luminescence, 48 h;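 also: 0% = DMSO wells and -100% = cell-free medium wells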
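IDH1KD HT-1080 cells, 750/well, RPMI + 5% FBS; compound pinned after 2 h settling; 48 h, 37 °C; CellTiter-Glo luminescence; % activity normalised to DMSO and no-cell wells; curves fitted, classed by r2 and efficacy.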
SW480 rereplic: A quantitative high throughput screen for small molecules that induce DNA re-replication in SW480 colon adenocarcinoma cells; SW480 DNA re-replication, Hoechst DNA content imaging, 48 h; Potency, µM (series often up to 46.1 µM), for inactives: at the highest dose re-replication activation, usual class: activators; 340,000 tested, 1.8% active; AID 624297, 2012; also: % of control where 0% means no effect; nearly all actives have a fitted effect of over 55% in size
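Image-based read-out: total Hoechst fluorescence of nuclei (405 nm excitation, 500-530 nm emission), with hits raising the fraction of high-intensity nuclei. SW480 colon cells incubated 48 hr with compounds at 37 C.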
Starred values were filed as active, the others as inactive; i = inactive; ? = inconclusive; · = no result given; [ ] = remark or other dose. Calls follow the shape of the dose curve; as a rule, active = well fitted curve in the direction sought with a large enough effect; inconclusive = small, poorly fitted or top-dose-only effect, or another doubt; inactive = no such curve, though single readings can be large; an effect the other way counts as inactive or inconclusive. Potency is read from the fitted curve at half-maximal effect.

SMILES	KB-3-1 cytotox	MCF10A rerep	HT1080NT lethal	KB-V1 MDR tox	HT1080 IDH1KD tx	SW480 rereplic
Fc1ccc(C(OCCN2CCN(CCCc3ccccc3)CC2)c2ccc(F)cc2)cc1	?	21.1µM*	·	16.4µM*	·	?
COC(=O)C1=C(c2cc3ccccc3s2)C[C@@H]2CC[C@H]1N2C(=O)NCC1CC1	i	27.7%	2.7%	i	-1.7%	-1.7%
c1ccc(N2CCN(c3ccccc3)CC2)cc1	i	·	·	i	·	·
C[C@]12CCC(=O)C(O)=C1CC[C@@H]1[C@H]3CCC(=O)[C@@]3(C)CC[C@@H]12	·	14.9%	·	·	·	-1.6%
NC(=O)c1sc2nc3c(c(-c4cccs4)c2c1N)CCCC3	·	?	·	·	·	-422.5%
Cc1ccc(NP(=O)(Oc2ccccc2)Oc2ccccc2)cc1	i	-0.1%	-17.4%	i	-5.6%	9.0%[1.84 µM]
C[N+]1([O-])[C@H]2CC[C@H]1CC(OC(=O)[C@@H](CO)c1ccccc1)C2 (some centres undefined)	·	5.9%	·	·	·	0.3%
CC1C(OC(=O)CCC(=O)NC(C)(C)CO)O[C@H]2OC3(C)CC[C@H]4[C@H](C)CCC1C24OO3 (some centres undefined)	10.3µM*	29.8%	?	13µM*	10.3µM*	?
COc1ccc(C2=CC(c3ccc(OC)c(OC)c3)c3c(c4ccccc4oc3=O)O2)cc1OC (centres undefined)	?	2.91µM*	?	i	?	13µM*
O=c1[nH]c(=O)n(CCC2=CCCCC2)c(O)c1/C=N/N1CCOCC1	i	-5.0%	-0.3%	i	0.1%	-18.5%
CC(C)(C)c1cc(C=C(C#N)C#N)cc(C(C)(C)C)c1O	1.3µM*	?	1.16µM*	1.03µM*	2.06µM*	-44.7%
O=C(NCc1ccccc1)c1cccn(Cc2ccccc2)c1=O	i	13.0%	-1.7%	i	0.0%	0.4%
CCOC(=O)[C@]12Cc3ccccc3[C@H]1N(CCC(=O)OC)C(=O)c1cc(OC)ccc12	?	·	?	9.2µM*	?	·
C[C@H]1CCCC=CC2C[C@H](O)C[C@@H]2[C@H](O)C=CC(=O)O1 (some centres undefined)	0.0073µM*	·	·	0.0184µM*	·	·
COc1cc2c(cc1OC)-c1c(OC)c(OC)c(OC)c3ccnc(c13)C2=O	i	?	1.9%	?	1.9%	8.2µM*
O=[N+]([O-])c1ccc(N2CCOCC2)c2c1no[n+]2[O-]	?	·	5.17µM*	5.17µM*	5.17µM*	·
O=C1C=C(N2CC2)c2ccccc2C1=O	20.6µM*	·	23.1µM*	i	?	·
Fc1ccc(C(OCCN2CCCC2)c2ccc(Br)cc2)cc1 (centres undefined)	i	?	16.4µM*	?	16.4µM*	7.4%
COc1ccc(-c2ccc(OC)c(OC)c2OC)cc1	?	4.61µM*	?	?	?	3.66µM*
CC(C)CCCn1c(O)c(/C=C2/C=CC=N2)c(=O)[nH]c1=O	16.4µM*	18.4µM*	18.4µM*	?	16.4µM*	13µM*
Cc1cc(-c2ccccc2)cc(C)[n+]1Cc1ccccc1	5.8µM*	-14.3%	-0.8%	i	-25.8%	-18.4%[9.22 µM]
O=C(Nc1ccccc1)C1=C[C@H](c2ccccc2)C[C@H](OCCCCO)O1	?	18.4µM*	-16.1%	?	-21.5%	0.9%
c1ccc(CCN2CCOCC2)cc1	i	·	·	i	·	·
CCOC(=O)[C@]12Cc3cc(OC)ccc3[C@H]1N(Cc1ccccc1)C(=O)c1cc(OC)ccc12	?	·	-20.1%	i	-25.6%	·
C[C@H]1CCC/C=C/[C@@H]2C[C@H](O)C[C@H]2[C@@H](O)/C=C/C(=O)O1	0.184µM*	4.6%	?	0.184µM*	0.146µM*	?
SMILES	KB-3-1 cytotox	MCF10A rerep	HT1080NT lethal	KB-V1 MDR tox	HT1080 IDH1KD tx	SW480 rereplic
COC(=O)C1=C(c2cc3ccccc3s2)C[C@@H]2CC[C@H]1N2C(=O)NCc1ccc(C(F)(F)F)cc1	?	?	?	18.4µM*	?	-6.9%
C[C@@H](Cc1ccccc1)NCCC(c1ccccc1)c1ccccc1	·	7.2%[20.6 µM]	·	·	·	10.9%[20.6 µM]
Nc1c2c(nc3sc4c(c13)CCCCC4)CCCC2	29.1µM*	?	?	?	?	-2.2%
Clc1ccc(CCC(Cn2ccnc2)Sc2c(Cl)cccc2Cl)cc1 (centres undefined)	?	?	?	20.6µM*	?	-56.2%
Cc1cccc(C2=NCC(=O)N(CC(=O)NCc3ccco3)c3sc4c(c32)CCCC4)c1	i	-1.0%	?	23.1µM*	?	1.0%
CCCCn1c(O)c(C=NCCCn2ccnc2)c(=O)[nH]c1=O	i	-5.2%	-5.7%	i	0.1%	-3.8%
N#Cc1cc(NC(=O)c2ccc(Cl)cc2)ccc1Sc1ccccc1	?	·	?	i	20.6µM*	·
CC(=O)O[C@H]1CC[C@H]2[C@@H]3CCC4=CC(=O)CCC4=C3C=C[C@]12C	·	9.5%	·	·	·	0.9%
N#Cc1ccccc1NC(=O)c1cccn(Cc2ccccc2)c1=O	i	·	·	i	·	·
O=C1C2CC=CCC2C(=O)N1SC(Cl)(Cl)Cl (centres undefined)	·	4.22µM*	·	·	·	6.68µM*
CC(C)CC(NC(=O)CCCNC(=O)CCC(=O)OC1O[C@H]2OC3(C)CC[C@H]4[C@H](C)CCC(C1C)C24OO3)C(=O)O (some centres undefined)	7.31µM*	24.0%	23.1µM*	?	18.4µM*	8.2µM*
O=C(CF)N(O)c1ccc(C=Cc2ccccc2)cc1	i	6.51µM*	-22.0%	i	?	10.3µM*
COc1ccc(C2/C=C\CN(C(=O)Oc3ccc(C(F)(F)F)cc3)CC(=O)N2Cc2ccc(F)cc2)cc1 (centres undefined)	i	?	-9.8%	i	-3.5%	22.3%
Brc1nc(-c2ccccc2)nc(-c2ccccc2)c1Br	i	?	1.3%	?	-1.4%	-6.6%
